In all, about 360,000 compounds went through this assay and about 10,000 (2.8%) were called active. Roughly 4% stayed inconclusive and do not appear here. For the sample, actives were picked, then their nearest neighbours and some compounds at random. Unmarked numbers belong to inactive results. Calls follow the shape of the dose curve; as a rule, active = well fitted inhibition curve with a large enough effect; inconclusive = small, poorly fitted or top-dose-only effect; inactive = flat fitted curve, though single readings scatter.
% is scaled to controls: 0 for no effect and ±100 for the full control effect; potency is read from the fitted curve at half-maximal effect.

Serine/threonine-protein kinase PLK1 (Homo sapiens), sequence (P53350 whole entry, looked up, the tested form may be a part): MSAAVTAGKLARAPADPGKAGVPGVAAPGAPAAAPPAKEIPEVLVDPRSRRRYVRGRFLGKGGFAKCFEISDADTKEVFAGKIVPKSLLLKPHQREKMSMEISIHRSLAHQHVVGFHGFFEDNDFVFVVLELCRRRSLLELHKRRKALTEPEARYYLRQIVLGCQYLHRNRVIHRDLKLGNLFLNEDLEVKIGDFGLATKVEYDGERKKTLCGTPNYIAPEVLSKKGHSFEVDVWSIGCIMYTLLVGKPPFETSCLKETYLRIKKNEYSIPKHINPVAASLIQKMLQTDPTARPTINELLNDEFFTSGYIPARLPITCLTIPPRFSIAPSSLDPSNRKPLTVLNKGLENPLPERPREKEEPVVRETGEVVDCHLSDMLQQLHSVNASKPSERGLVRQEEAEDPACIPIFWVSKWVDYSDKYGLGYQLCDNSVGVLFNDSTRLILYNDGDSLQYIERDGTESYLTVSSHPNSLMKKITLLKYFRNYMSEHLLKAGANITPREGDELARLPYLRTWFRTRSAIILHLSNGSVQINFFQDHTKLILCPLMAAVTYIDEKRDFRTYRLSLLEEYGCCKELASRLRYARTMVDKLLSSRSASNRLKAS

The experiment has as its target Serine/threonine-protein kinase PLK1 (Homo sapiens) (UniProt P53350). The experiment is described as follows: qHTS for Inhibitors of PLK1-PDB (polo-like kinase 1 - polo-box domain): Primary Screen. Also: nearly all actives have a fitted effect of over 65% in size. As to max response, negative = inhibition: series mostly up to about 57 µM. Particulars: Plk1 PBD binding of FITC phosphopeptide, fluorescence polarization.
Regarding `CCc1nc2c(OCc3ccc(F)c(F)c3)cccn2c1N(C)C(=O)c1ccco1`, the max response, negative = inhibition is 1.07%.
Turning to `COc1ccc(S(=O)(=O)Nc2ccc(O)c(Sc3nc4ccccc4s3)c2)cc1`, the Potency was 16.8 µM (active).
In the case of `O=C(NCc1ccccc1)C1CNCC(C(=O)NCc2ccccc2)C1` (stereo not drawn), the max response, negative = inhibition was 1.25%.
As to `Cc1ccc(SCC(=O)N2CCN(c3ccc(F)cc3)CC2)cc1`, the max response, negative = inhibition was 4.7%.
`CC1(C(=O)NS(=O)(=O)Cc2cccc(Cl)c2)CCN1C(=O)Cc1ccc(Cl)cc1Cl` (stereo not drawn): the max response, negative = inhibition was -4.29%.
The same measure, in the same setting: for `O=[N+]([O-])c1ccc(N2CCSCC2)cc1O` the value was 2.23%; for `C=C1C(=O)OC2C1CCC(C)=CCCC1(C)OC21` (stereo not drawn), -24.4%; for `O=C(Nc1ccc(S(=O)(=O)Nc2ccccn2)cc1)c1ccccc1`, -2.45%.
Take `CN(C)CCCOc1ccc(-c2ccc3nccn3c2)cn1`: the max response, negative = inhibition was -0.941%.
On the same count and under the same terms, for `C[C@H](CO)N1C[C@H](C)[C@@H](CN(C)C(=O)c2cccc(F)c2)Oc2cc(-c3cncnc3)ccc2S1(=O)=O` the value was -2.44%.
The same measure, in the same setting: for `C[C@H]1CN([C@@H](C)CO)C(=O)CCCn2cc(nn2)CO[C@@H]1CN(C)C(=O)Nc1ccccc1` the value was -14%.
Still for that read-out and setting: for `C[C@@H]1CN([C@@H](C)CO)C(=O)CCCn2nncc2CO[C@@H]1CN(C)S(=O)(=O)c1ccc(-c2ccccc2)cc1` the value was -14.2%.
For the compound `CN(C)S(=O)(=O)c1cccc(-c2nn(-c3ccccc3)cc2/C=C2\SC(=S)N(CC(=O)O)C2=O)c1`, the Potency is 26.7 µM (active).
As for `Cc1ccc(SCc2cc(=O)[nH]c(N3CCCCC3)n2)cc1`, the max response, negative = inhibition was -8.91%.
Still for that read-out and setting: for `O=C(c1ccc(F)cc1)N1CCC(n2nnc3ccccc32)CC1` the value was -7.84%; for `CC1CCN(C(=O)c2ccc3c(c2)NC(=O)CN3)CC1`, 62.7%; for `COC(=O)c1ccc(/C=C2/C(=O)Oc3ccccc32)cc1`, -0.125%.
On the same count and under the same terms, for `CCNC(=O)C1(C)CCN(C(=O)c2ccccc2)C1` (stereo not drawn) the value was -1.07%.
Turning to `O=C(CCC1CCCN(C(=O)Cc2ccc(F)cc2)C1)N1CCN(c2ccccn2)CC1` (stereo not drawn), the max response, negative = inhibition was 2.42%.
On the same count and under the same terms, for `COc1ccnc2c1c(=O)n(Cc1cccc(F)c1)c(=O)n2C` the value was -8.75%; for `CN(C)c1ccc(-c2nnc(-c3cccnc3)o2)cc1`, 3.15%; for `COc1ccc(CCNC(=O)Cn2c(=O)n(CC3CCCO3)c(=O)c3ccccc32)cc1OC` (stereo not drawn), -13.3%.
Still for that read-out and setting: for `COc1ccc(OC)c(S(=O)(=O)n2c([N+](=O)[O-])cnc2C)c1` the value was -9.42%; for `CSC1=NN(c2ccccc2)CN(c2ccccc2)N1C`, 3.5%.
As for `O=C(O)c1ccccc1NC(=S)NC(NC(=O)c1ccccc1[N+](=O)[O-])C(Cl)(Cl)Cl` (stereo not drawn), the Potency is 26.7 µM (active).
`O=c1cc(CN2CCCCCCC2)c2c(ccc3ccccc32)o1`: the max response, negative = inhibition was -3.34%.
Same read-out and setting: for `CC1(C(=O)Nc2ccc3c(c2)OCCO3)CSCC(=O)N1CCOc1ccccc1` (stereo not drawn) the value was 0.116%; for `O=c1[nH]c2ccccc2n1C1CCN(CCOc2ccccc2)CC1`, 0.342%; for `CCC(C(=O)NCc1ccc(OC)cc1)n1nc(C)n2c(cc3occc32)c1=O` (stereo not drawn), -1.71%.
Take `CCS(=O)(=O)c1cc([N+](=O)[O-])c(Sc2ccccc2N)s1`: the Potency is 23.8 µM (active).
As to `COc1ccccc1NC(=O)C(CC(=O)O)Cc1cc(C)cc(C)c1` (stereo not drawn), the max response, negative = inhibition was -4.75%.
For `CCOC(=O)c1cccc(NC(=O)CN(c2ccc(C)cc2)S(=O)(=O)c2c(C)noc2C)c1`, the max response, negative = inhibition is -3.68%.
As for `CC(C)c1ccc(NC(=S)NNc2ccc(Cl)c(C(=O)O)c2)cc1`, the Potency is 23.8 µM (active).
For `COc1ccc(CC(N)c2csc(NC(=O)NC(c3ccccc3)c3ccccc3)n2)cc1` (stereo not drawn), the max response, negative = inhibition is -3.78%.
`COC(=O)c1ccc(CN2C(=O)C(Cc3ccccc3)ON=C2c2ncccc2C)o1` (stereo not drawn): the max response, negative = inhibition was 5.05%.
Still for that read-out and setting: for `CN1OC[C@@H]2CN(C(=O)c3cccnc3)[C@H](c3ccc(N4CCCCC4)cc3)C[C@@H]21` the value was -6.62%; for `CN(C)c1ccnc(Nc2ccc(F)cc2)c1C#N`, -0.535%.
For the compound `Cc1cc(N2C(=O)C(O)=C(C(=O)c3ccc(C)o3)C2c2ccc(OCc3ccccc3)cc2)no1` (stereo not drawn), the Potency is 21.2 µM (active).
As for `CN(C)CCNC(=O)c1ccc(-c2cn3c(-c4ccc(Oc5ccccc5)cc4)cnc3cn2)cc1`, the max response, negative = inhibition is -16.6%.
Same read-out and setting: for `Cc1cc(C)cc(NC(=O)CN2C(=O)c3ccccc3C2=O)c1` the value was -3.07%; for `O=C(NCc1cccnc1)c1cc(C2CCCN(C(=O)CCCc3ccccc3)C2)on1` (stereo not drawn), 7.06%; for `CN(CCc1ccccc1)c1ccc([N+](=O)[O-])cn1`, -3.04%.
For `COc1cc(/C=C2\SC(=O)NC2=O)ccc1OCc1ccc(Cl)nc1`, the max response, negative = inhibition is -13.4%.
On to `Cn1nnnc1-c1cc(Cl)cc(Cl)c1`, for which the Potency was 26.7 µM (active).
As to `COc1ccc(C(O)c2nc(-c3ccc4c(c3)OCO4)cs2)cc1` (stereo not drawn), the max response, negative = inhibition is 6.53%.
On the same count and under the same terms, for `CCN(CC)C(=O)C1=C(C)N(Cc2ccccc2)C(=O)C(CC(=O)NC(c2ccccc2)c2ccccc2)C1` (stereo not drawn) the value was -7.71%; for `Cc1ccc(C(=O)OCC(=O)NCc2ccc3c(c2)OCO3)s1`, -7.48%.
Still for that read-out and setting: for `Cc1cc(Br)ccc1NC(=O)CCCOc1cc(=O)n(C)c2ccccc12` the value was -7.55%.
As to `O=C1NC[C@H](Cc2ccc(O)cc2)N(C[C@@H]2CCCN2C[C@H](Cc2ccccc2)N2C[C@H](Cc3ccccc3)N(CC3CCCCC3)C(=O)C2=O)C1=O`, the max response, negative = inhibition is -9.78%.
Same read-out and setting: for `CC(Oc1cccc(NC(=O)c2cccs2)c1)C(=O)c1ccccc1` (stereo not drawn) the value was -3.5%.
The same measure, in the same setting: for `CC(=O)N1c2ccc(S(=O)(=O)N(C)CC(=O)N(C)Cc3ccccc3)cc2CC1C` (stereo not drawn) the value was 5.96%.
On the same count and under the same terms, for `COc1cc(Cn2c3ccc(NC(=O)CC(C)c4ccccc4)cc3c(=O)n2C)ccc1F` (stereo not drawn) the value was -6.73%.
On to `COCOCCn1cc(CN2CCS(=O)(=O)N(Cc3ccc(-c4ccc(OC)cc4)cc3)C(CC(C)C)C2=O)nn1` (stereo not drawn), for which the max response, negative = inhibition was -17%.
For the compound `CCOc1ccc(N2CC(C(=O)NCc3ccccn3)CC2=O)cc1` (stereo not drawn), the max response, negative = inhibition was 6.65%.
On the same count and under the same terms, for `CSc1ncnc2c1ncn2CCCNCC1CCCCC1` the value was 2.12%.
Same read-out and setting: for `CCC(CC)C(C(=O)NC1CCCC1)N1CCN(c2cc(C)nc3ccccc23)CC1` (stereo not drawn) the value was -1.11%; for `COc1ccc(C(C)(C)C)cc1NC(=O)CN(C)C1=NS(=O)(=O)c2ccccc21`, -6.05%.
For `COc1cccc(NC(=O)CCc2nnc3ccc(N4CCC(C)CC4)nn23)c1`, the Potency is 26.7 µM (active).
`CC[C@@H]1CC2=C(C(=O)OC(C)(C)O2)[C@@H](CC)O1`: the max response, negative = inhibition was 0.545%.
The same measure, in the same setting: for `CC(C)(C)C(=O)c1cnc(Nc2ccccc2)s1` the value was -4.38%; for `COc1cc(OC)c(C(=O)NCc2ccc3c(c2)OCO3)cc1OC`, -15%.
Take `CCC(=O)NC(=S)Nc1ccc(NC(=O)c2ccco2)c(Cl)c1`: the Potency is 29.9 µM (active).
For the compound `COc1ccc(-c2cc(C(=O)NC(Cc3c[nH]c4ccccc34)C(=O)O)c(C)o2)cc1OC` (stereo not drawn), the Potency was 13.4 µM (active).
For the compound `CCCCCn1nnnc1C1c2ccccc2C(=O)N1Cc1ccco1` (stereo not drawn), the max response, negative = inhibition was -6.84%.
On the same count and under the same terms, for `CS(=O)(=O)c1cccc(-c2ccc3nncn3c2)c1` the value was -8.79%; for `COC(=O)Cc1ccc(NC(=S)NCc2ccccc2)cc1`, -14.7%; for `CC(=O)Nc1ccc(C=Cc2ccc([N+](=O)[O-])cc2)cc1`, -17.4%.
For the compound `Cc1ccc(Cl)c(OCC(=O)NN2CCN(C)CC2)c1`, the Potency was 23.8 µM (active).
Consider `Cc1cc(C)nc(S/C=C/C(=O)c2ccccc2)n1`, for which the Potency was 2.99 µM (active).
Turning to `COc1ccc(NC(=O)/C(C#N)=C\c2cc(OC)c(OCc3ccc(C(=O)O)cc3)cc2Br)cc1`, the Potency was 10.6 µM (active).
Regarding `CCC(C)(C)NC(=O)C(c1ccc(OC)cc1)N(C(=O)CCC(=O)Nc1cc(C)on1)c1ccc(OC)cc1OC` (stereo not drawn), the max response, negative = inhibition was -9.49%.
Same read-out and setting: for `O=C(NCc1ccc(F)cc1)c1cc(C2CCCCN2C(=O)c2cccs2)on1` (stereo not drawn) the value was -1.47%.
Same read-out and setting: for `COc1cccc(NC(=O)CN2CCN(CC(=O)Nc3ccccc3Cl)CC2)c1` the value was -1.84%.

The values are drawn from PubChem BioAssay AID720504 (National Center for Advancing Translational Sciences (NCATS), 2013).
